Compound activity as filed in PubChem.
Rows were chosen to be rich in hits. Some 3.7% of all compounds tested hit in one or more screens of this group.
MITF act – activators of MITF-driven TRPM1 promoter reporter, primary screen, cell-based, SK-MEL-5, luciferase, single point | SK-MEL-5 TRPM1-promoter luciferase, 24 h; % of positive control, neutral wells = 0 | activation, % at 12.5 µM | hit rate 0.75% among 300,000 | AID 588334, 2011;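 active = mean activation of at least 80% with every replicate also reaching 80%; inconclusive = mean reaches 80% but some replicate falls short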
esBAF inh – Bmi1 luciferase reporter increase in mESCs, primary screen, esBAF inhibitor project, mouse ES cells, Bmi1 luciferase knock-in, single point. hit rate 2% among 350,000. reporter increase, % at 12.5 µM. 24 h; 100% = twice the neutral-well signal; in the data active = activation above about 40%; inconclusive = no clear call, values can overlap the other calls;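 note: a rise in the Bmi1 reporter signal indicates esBAF inhibition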
MLL AF4-AF9 inh – inhibitors of AF4 peptide binding to AF9, primary screen, biochemical, AlphaScreen, biotin-AF4 peptide, FLAG-AF9, single point; hit rate 0.47% among 350,000; inhibition, % at 10 µM; AID 651704, 2012;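 active = every replicate reaching a set inhibition limit, whatever the replicate mean, cut at about 25% in these data; inconclusive = mean inhibition reaches that limit but some replicates miss it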
Target sequence (P42568 whole entry, looked up): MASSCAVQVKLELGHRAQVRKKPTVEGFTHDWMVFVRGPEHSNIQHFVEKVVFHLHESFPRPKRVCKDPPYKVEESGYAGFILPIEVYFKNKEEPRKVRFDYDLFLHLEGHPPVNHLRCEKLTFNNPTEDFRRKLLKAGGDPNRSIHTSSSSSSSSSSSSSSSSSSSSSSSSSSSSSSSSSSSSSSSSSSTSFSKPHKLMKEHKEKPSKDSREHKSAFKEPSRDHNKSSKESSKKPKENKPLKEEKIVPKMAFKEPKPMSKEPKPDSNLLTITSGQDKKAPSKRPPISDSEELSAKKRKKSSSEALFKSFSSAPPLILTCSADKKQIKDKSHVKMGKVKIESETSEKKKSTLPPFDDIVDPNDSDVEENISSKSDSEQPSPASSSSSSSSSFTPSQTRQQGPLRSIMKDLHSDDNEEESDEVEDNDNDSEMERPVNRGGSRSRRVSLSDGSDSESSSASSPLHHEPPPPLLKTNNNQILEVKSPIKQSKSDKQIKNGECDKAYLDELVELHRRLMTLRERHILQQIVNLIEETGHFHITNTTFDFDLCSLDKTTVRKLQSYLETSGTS
Wnt act – Wnt/beta-catenin pathway activators, primary screen, cell-based, plate reader, single point | Wnt/beta-catenin reporter cell assay, activator | activation, % at 9.35 µM | hit rate 1.2% among 300,000 | AID 743398, 2014; in the data active = activation above about 30%, passing the limit was not always enough; inconclusive = no clear call, values can overlap the other calls
rRNA inh HTS – reduced GFP signal of wild-type E. coli, primary screen, bacterial rRNA inhibitor project, GFP/RFP fluorescence, OD600, single point; E. coli WT GFP vs humanized-ribosome RFP mutants, 24 h; stronger effect = lower value; DMSO median 0, no signal -100; GFP signal change (wild-type ribosome), % (test concentration not listed); hit rate 1.6% among 350,000;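 active = significant combined selectivity score with lowered wild-type GFP, culture density cut under 30%, mutant RFP and density less affected; inactive = any of these conditions unmet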
HepG2 tox – cytotoxicity in HepG2 cells, dose response, cytotoxicity control, cell-based, CellTiter-Glo luminescence, cherry-pick, set 4; shares compounds with rRNA inh HTS; 30 tested, under 10 active; HepG2 viability, ATP luminescence, 72 h; activity change, negative = cytotoxicity, unspecified at 26 µM;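 active = compounds whose fitted half-maximal signal-loss concentration is at most twice their highest valid dose; inconclusive = flat curve with 30 to 70% signal loss, or poor fit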
AID977621 – growth inhibition of wild-type GFP E. coli, dose response, H69 mutant RFP, cherry-pick | shares compounds with rRNA inh HTS | E. coli wild-type GFP strain growth, fluorescence, 24 h | activity change, negative = inhibition at 50 µM | 1,900 tested, under 10 active | AID 977621, 2014;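 active = Wild-type ribosome reporter drop at least double the humanized mutant ribosome reporter drop, growth loss under a set limit; inconclusive = no clear call, values can overlap the other calls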;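 note: wild-type GFP and H69 mutant RFP strains grown together 50/50 in each well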
AID977628 – E. coli growth inhibition, wild-type GFP versus h24 humanized RFP strain, dose response, h24 mutant RFP vs wild-type GFP, cherry-pick. 1,900 tested, under 10 active. activity change, negative = inhibition at 50 µM. shares compounds with rRNA inh HTS. E. coli WT GFP strain growth, fluorescence, 24 h;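 active = compound lowering the normal-ribosome reporter at least twice as much as the humanized-ribosome reporter, growth loss under a set limit; inconclusive = no clear call, values can overlap the other calls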;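 note: wild-type GFP and h24 humanized RFP strains co-cultured 1 to 1 per well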
Of the large screens only hits and unclear results are named; the others gave an inactive call (follow-up assays come after a bar, where shown).

Brc1ccccc1Cn1c(-c2cncs2)nc2ccccc21	rRNA inh HTS -9.4 | AID977621 inactive | AID977628 inactive
Cc1cccc(NC(=S)NNC(=O)c2cccc([N+](=O)[O-])c2)c1	none (no result: MITF act, esBAF inh)
Cc1nn2c(NCc3ccccn3)cc(C(C)C)nc2c1-c1ccccc1	rRNA inh HTS -21 (no result: esBAF inh, MLL AF4-AF9 inh) | AID977628 inactive
O=c1c2ccccc2c(-c2ccccc2)nn1-c1cc(Cl)cc(Cl)c1	none (no result: MITF act, esBAF inh)
C=CCn1c(SCc2n[nH]c(=S)n2-c2ccccc2)nnc1-c1ccccc1	rRNA inh HTS -22 | AID977628 inconclusive
Cc1c(C(=O)N2CCN(CCc3ccccn3)CC2)oc2ccc(F)cc12	none
CS(=O)(=O)c1ccc(C(=O)Nc2nc(-c3ccco3)c(-c3ccco3)s2)cc1	rRNA inh HTS -19 | AID977621 inactive | AID977628 inconclusive
CCc1nnc(NS(=O)(=O)c2ccc(NC(=O)c3cccc4ccccc34)cc2)s1	rRNA inh HTS -19 | AID977621 inactive | AID977628 inconclusive
COCc1c(C#N)c(NCCc2ccc(F)cc2)nc(C)c1[N+](=O)[O-]	rRNA inh HTS -17 (no result: esBAF inh) | AID977621 inactive | AID977628 inactive
COc1ccc(/C=C/c2nc3ccccc3n2Cc2ccccc2OC)cc1	rRNA inh HTS -26 (no result: esBAF inh) | AID977621 inactive | AID977628 inactive
CNC[C@H]1Oc2ncc(-c3ccc(OC)cc3)cc2C(=O)N([C@@H](C)CO)C[C@H]1C	none (no result: MITF act, Wnt act)
O=C(c1ccc2c(c1)CCN2S(=O)(=O)c1ccccc1)N1CCN(c2ccccc2)CC1	rRNA inh HTS -26 | AID977628 inconclusive
COc1ccc(CNC(=O)Nc2ccccc2)cc1	none
CCN(c1ccccc1)S(=O)(=O)c1ccc(OC)c(NC(=O)C2CC(=O)N(Cc3ccccc3)C2)c1 (stereo not given)	rRNA inh HTS -31 | AID977628 inconclusive
O=C(N[C@@H]1CC[C@@H](CCNS(=O)(=O)c2ccc(F)cc2)O[C@H]1CO)c1cccc(F)c1	none (no result: MITF act, Wnt act)
CC1(C)Nc2ccccc2C(=O)N1c1ccccc1	none
Cc1ccc(OC(=O)c2cc(=O)c3ccccc3o2)cc1	none (no result: MLL AF4-AF9 inh, rRNA inh HTS)
O=C(NCc1ccc(Cl)c(Cl)c1)c1cc(C2CCCCN2C(=O)OCCF)on1 (stereo not given)	none (no result: MITF act, rRNA inh HTS)
Cc1cc(N)n(-c2nc3ccccc3s2)n1	none (no result: esBAF inh)
CN(C(=O)COc1ccccc1C(=O)NCCOc1ccccc1)c1ccccc1	rRNA inh HTS -19 (no result: esBAF inh, Wnt act) | AID977621 inactive
O=C(Nc1ccc(Cl)c(Cl)c1)N[C@@H]1CC[C@@H](CCn2cc(C3CCCCC3)nn2)O[C@H]1CO	rRNA inh HTS -42 (no result: MITF act, Wnt act) | AID977621 inconclusive | AID977628 inconclusive
Cc1ccccc1SCC(=O)OCC(=O)Nc1sccc1C(N)=O	rRNA inh HTS -29 (no result: esBAF inh) | AID977621 inactive | AID977628 inactive
CCCCn1c(=O)[nH]c(=O)c2c1nc(-c1ccc(-c3ccccc3)cc1)n2C	none
COc1ccc(NC(=O)c2cccs2)cc1C(=O)N1CCN(c2ccccc2)CC1	rRNA inh HTS -21 (no result: esBAF inh) | AID977621 inactive | AID977628 inactive
O=C(Nc1c(S(=O)(=O)c2ccc(Cl)cc2)csc1Br)c1ccccc1Cl	rRNA inh HTS -26 (no result: MITF act, esBAF inh) | AID977621 inactive | AID977628 inconclusive
O=C1c2ccccc2[C@@H]2C[C@H](NC34CC5CC(CC(C5)C3)C4)[C@@H](O)CCN12	none
COc1cccc(S(=O)(=O)N2CCCCN3[C@H](CO)[C@H](c4ccc(C#CC(C)C)cc4)[C@@H]3C2)c1	none (no result: MITF act, esBAF inh, Wnt act) | AID977621 inactive
CC(CCc1ccccc1)NC(=O)CCC1CCCC1 (stereo not given)	rRNA inh HTS -21 (no result: MITF act, esBAF inh) | AID977621 inactive | AID977628 inactive
Oc1ccc(/C=N/N=C/c2ccc(O)c(O)c2)cc1O	none (no result: MITF act)
O=C(NCc1ccccn1)c1[nH]c(C(F)(F)F)nc1-c1ccccc1	none (no result: MITF act)
O=C(NCC[C@H]1CC[C@@H](NS(=O)(=O)c2ccc(Cl)cc2)[C@H](CO)O1)c1ccc2c(c1)OCO2	none (no result: MITF act, Wnt act)
CN(C)CCNc1ncnc2c1sc1nc(N3CCCC3)c3c(c12)CC(C)(C)OC3	rRNA inh HTS -21 (no result: MITF act) | AID977628 inactive
COc1cc2c(cc1OC)CN(C(=O)c1cc(Cl)nc(Cl)c1)CC2	none
Cc1cccc(NC(=O)COC(=O)c2ccc3nc(C)c(C)nc3c2)c1	none
O=C(Nc1ccc(Cl)c(Cl)c1)N[C@H]1CC[C@@H](CCn2cc(C3CCCCC3)nn2)O[C@@H]1CO	rRNA inh HTS -44 (no result: MITF act, Wnt act) | AID977628 inconclusive
NS(=O)(=O)c1ccc(Nc2c([N+](=O)[O-])cncc2[N+](=O)[O-])cc1	rRNA inh HTS -37 (no result: MITF act) | AID977628 inconclusive
COc1cc(OC)cc(C(=O)Nc2ccc(S(=O)(=O)Nc3cnc4ccccc4n3)cc2)c1	rRNA inh HTS -44 (no result: MITF act, esBAF inh) | AID977621 inactive
CCOC(=O)C(=O)N/N=C/c1cccc(Br)c1	none
Cn1cccc1C(=O)NCCc1ccccc1	none
COc1cccc(C(=O)Nc2nnc(S(=O)(=O)N3CCCC3)s2)c1	none
C[C@@H]1CN([C@@H](C)CO)C(=O)Cc2cc(NS(=O)(=O)c3cn(C)cn3)ccc2O[C@@H]1CN(C)C(=O)Nc1ccc(C(F)(F)F)cc1	none (no result: MITF act, Wnt act)
Cc1nc(Nc2ccccc2)sc1C(=O)Nc1ccccc1	rRNA inh HTS -22 (no result: esBAF inh, MLL AF4-AF9 inh) | AID977621 inconclusive | AID977628 inconclusive
Cc1ccc(CNS(=O)(=O)c2ccc3c(c2)NC(=O)CS3)cc1	rRNA inh HTS -20 | AID977621 inconclusive
Nc1nc(SCC(=O)N2CCCCCC2)[nH]c(=O)c1NC(=O)c1ccco1	none (no result: MITF act)
Fc1ccc(-c2nc3c(Cl)cc(C(F)(F)F)cn3c2Cc2ccsc2)cc1	rRNA inh HTS -17 (no result: MITF act, esBAF inh) | AID977621 inactive | AID977628 inactive
CCC(C(=O)NC(C)CCc1ccco1)n1nc(C)n2c(cc3occc32)c1=O (stereo not given)	none (no result: esBAF inh, MLL AF4-AF9 inh, Wnt act, rRNA inh HTS)
O=C(Nc1cccnc1)c1ccc([N+](=O)[O-])o1	rRNA inh HTS -19 | AID977628 inconclusive
COC(=O)c1c(NC(=O)CCC(=O)O)sc(Cc2ccccc2)c1C	rRNA inh HTS -38 (no result: esBAF inh) | HepG2 tox inactive
CC(=O)Nc1ccccc1OCCOc1ccc(Br)cc1	none (no result: esBAF inh)
